Compounds without any hit were thinned out: in the full panel of roughly 79,000, 15% have a hit. Active and inactive are the calls of the source. Cut-off read from the data, not from the text of the source: active = growth inhibition above about 70%; inactive = the rest.
Columns and labels:
[1] = NCI Yeast Anticancer Drug Screen. Data for the wt1 strain (AID 149);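 note: 0% = growth of vehicle-treated wt1 cultures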; conditions: S. cerevisiae wt1 strain (SPY 50644) growth inhibition, hits give high values
Procedure, shortened: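 wt1 yeast, compound-treated; % growth inhibition vs vehicle control.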

[2] = NCI Yeast Anticancer Drug Screen. Data for the rad50EPP+ strain (AID 151);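 note: 0% = growth of vehicle-treated control cultures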; conditions: S. cerevisiae rad50 mutant strain, hits give high values
Procedure, shortened: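 Measured: growth inhibition of rad50EPP+ yeast. Reference: vehicle-treated controls. Screen uses strains with defined genetic alterations in DNA damage repair or cell cycle control.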

[3] = NCI Yeast Anticancer Drug Screen. Data for the mgt1 strain (AID 153); conditions: S. cerevisiae mgt1 mutant growth inhibition, hits give high values
Procedure, shortened: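 Compounds were applied to mgt1 mutant yeast, and growth was then compared against vehicle-treated control cultures to give percent inhibition.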

[4] = NCI Yeast Anticancer Drug Screen. Data for the rad50 strain (AID 155);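 note: 0% = growth of vehicle-only cultures of the same strain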; conditions: S. cerevisiae rad50 strain growth inhibition, hits give high values
Procedure, shortened: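 Genetically altered yeast (DNA repair pathway); compound treatment; growth inhibition vs vehicle ctrl.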

[5] = NCI Yeast Anticancer Drug Screen. Data for the mec2-1 strain (AID 157); conditions: S. cerevisiae mec2-1 strain, hits give high values
Procedure, shortened: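 Compounds were applied to mec2-1 yeast cells. Their growth was then compared with that of vehicle-treated cultures to give growth inhibition.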

[6] = NCI Yeast Anticancer Drug Screen. Data for the rad14 strain (AID 159);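 note: 0% = growth of vehicle-treated control cultures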; conditions: S. cerevisiae rad14 strain growth inhibition, hits give high values
Procedure, shortened: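 Test compounds were applied to a repair-deficient yeast strain. Its growth was then compared with that of cultures given vehicle alone, and inhibition was expressed relative to those controls.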

[7] = NCI Yeast Anticancer Drug Screen. Data for the sgs1 mgt1 strain (AID 161);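 note: 0% = growth of cultures given vehicle only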; conditions: S. cerevisiae sgs1 mgt1 strain, hits give high values
Procedure, shortened: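 This yeast growth screen uses a strain with defined DNA-repair lesions; compound-treated growth is compared with vehicle-treated growth.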

[8] = NCI Yeast Anticancer Drug Screen. Data for the CLN2oe strain (AID 163);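 note: 0% = growth of vehicle-only control cultures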; conditions: S. cerevisiae CLN2oe strain, hits give high values
Procedure, shortened: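 Cells of an engineered yeast line with disturbed cell-cycle regulation are treated with compound. Inhibition of growth is then calculated relative to the vehicle-treated reference.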

[9] = NCI Yeast Anticancer Drug Screen. Data for the cln2 rad14 strain (AID 165);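 note: 0% = growth equal to vehicle treated cultures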; conditions: S. cerevisiae cln2 rad14 strain, hits give high values
Procedure, shortened: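 Strain: cln2 rad14 yeast, altered in cell cycle control and DNA damage repair. Read-out: growth inhibition vs vehicle.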

[10] = NCI Yeast Anticancer Drug Screen. Data for the bub3 strain (AID 167); conditions: S. cerevisiae bub3 mutant strain, hits give high values
Procedure, shortened: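 Yeast carrying a defined mutation is treated with each compound, and growth is compared with that of vehicle-exposed cells to give inhibition.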

[11] = NCI Yeast Anticancer Drug Screen. Data for the wt2 strain (AID 169);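 note: 0% = growth of vehicle-treated yeast cultures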; conditions: S. cerevisiae wt2 strain growth inhibition, hits give high values
Procedure, shortened: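 Growth of compound-treated yeast is measured and expressed as inhibition relative to vehicle-only controls.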

[12] = NCI Yeast Anticancer Drug Screen. Data for the mlh1 strain (AID 171);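 note: 0% = growth of vehicle-treated control cultures of the same strain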; conditions: S. cerevisiae mlh1 strain growth inhibition, hits give high values
Procedure, shortened: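 Test agents were incubated with yeast bearing a defined DNA damage repair or cell cycle control alteration; values are growth inhibition normalised to vehicle-treated cultures.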

[13] = NCI Yeast Anticancer Drug Screen. Data for the sgs1 strain (AID 173);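 note: 0% = growth of vehicle-only control cultures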; conditions: S. cerevisiae sgs1 mutant, hits give high values
Procedure, shortened: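 Strain with an altered DNA repair or cell cycle pathway exposed to compound. Growth then measured. Value = inhibition versus vehicle control.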

[14] = NCI Yeast Anticancer Drug Screen. Data for the mlh1 rad18 strain (AID 175); conditions: S. cerevisiae mlh1 rad18 strain growth inhibition, hits give high values
Procedure, shortened: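 A repair-deficient yeast strain is exposed to test compound, and growth is scored relative to vehicle-treated controls.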

[15] = NCI Yeast Anticancer Drug Screen. Data for the rad52 strain (AID 147);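 note: 0% = growth of vehicle-treated control cultures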; conditions: S. cerevisiae rad52 mutant growth inhibition, hits give high values
Procedure, shortened: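 Growth of repair-deficient yeast cells was compared between compound-treated and vehicle-treated cultures to give percent inhibition.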

[16] = NCI Yeast Anticancer Drug Screen. Data for the rad18 strain (AID 177); conditions: S. cerevisiae rad18 mutant growth inhibition, hits give high values
Procedure, shortened: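 DNA-repair-defective yeast; compound treatment; growth inhibition scored against vehicle.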

[17] = at 5.0 µM (retest, dose inferred, filed as 0.5)
[18] = at 50.0 µM (retest, dose inferred, filed as 5.0)

Measured: growth inhibition

O=C(O)/C=C\C(=O)NNc1ccc(Br)cc1
inactive: [1]; at 1.2 µM 2% | [2]; at 1.2 µM 14% | [3]; at 1.2 µM -1% | [3]; at 3.7 µM 32% | [4]; at 1.2 µM 8% | [4]; at 3.7 µM 53% | [4]; [17] 10% | [5]; at 1.2 µM 1% | [6]; at 1.2 µM 4% | [7]; [17] 31% | [8]; at 1.2 µM -6% | [9]; [17] 15% | [10]; at 1.2 µM 10% | [10]; at 3.7 µM 60% | [10]; [17] 3% | [11]; at 1.2 µM 13% | [12]; at 1.2 µM -2% | [13]; at 1.2 µM 4% | [13]; at 3.7 µM 66% | [14]; [17] 27%
active: [1]; at 3.7 µM 97% | [1]; at 11.0 µM 99% | [1]; at 33.0 µM 99% | [1]; at 100.0 µM 99% | [2]; at 3.7 µM 78% | [2]; at 11.0 µM 98% | [2]; at 33.0 µM 99% | [2]; at 100.0 µM 99% | [3]; at 11.0 µM 99% | [3]; at 33.0 µM 99% | [3]; at 100.0 µM 98% | [4]; at 11.0 µM 99% | [4]; at 33.0 µM 98% | [4]; [18] 97% | [4]; at 50.0 µM 98.3% | [4]; at 100.0 µM 99% | [5]; at 3.7 µM 90% | [5]; [17] 76% | [5]; at 11.0 µM 99% | [5]; at 33.0 µM 99% | [5]; [18] 99% | [5]; at 50.0 µM 98.2% | [5]; at 100.0 µM 99% | [6]; at 3.7 µM 99% | [6]; at 11.0 µM 99% | [6]; at 33.0 µM 99% | [6]; at 100.0 µM 99% | [7]; [18] 98% | [7]; at 50.0 µM 98.5% | [8]; at 3.7 µM 96% | [8]; at 11.0 µM 99% | [8]; at 33.0 µM 99% | [8]; at 100.0 µM 99% | [9]; [18] 97% | [9]; at 50.0 µM 97.3% | [10]; at 11.0 µM 99% | [10]; at 33.0 µM 99% | [10]; [18] 97% | [10]; at 50.0 µM 98.5% | [10]; at 100.0 µM 99% | [11]; at 3.7 µM 99% | [11]; at 11.0 µM 99% | [11]; at 33.0 µM 99% | [11]; at 100.0 µM 99% | [12]; at 3.7 µM 77% | [12]; at 11.0 µM 98% | [12]; at 33.0 µM 98% | [12]; at 100.0 µM 99% | [13]; at 11.0 µM 99% | [13]; at 33.0 µM 99% | [13]; at 100.0 µM 99% | [14]; [18] 98% | [14]; at 50.0 µM 98.3%

Cc1cc(NCCCN(C)C)c2ccc3c(ccc4c(NCCCN(C)C)cc(C)nc43)c2n1
active: [4]; [18] 90% | [7]; [18] 81% | [14]; [18] 85%
inactive: [15]; at 1.2 µM 6% | [15]; at 3.7 µM 21% | [15]; at 11.0 µM 17% | [15]; at 33.0 µM 19% | [15]; at 100.0 µM 47% | [1]; at 1.2 µM 22% | [1]; at 3.7 µM 18% | [1]; at 11.0 µM 15% | [1]; at 33.0 µM 9% | [1]; at 100.0 µM 27% | [2]; at 1.2 µM 6% | [2]; at 3.7 µM 6% | [2]; at 11.0 µM 11% | [2]; at 33.0 µM -26% | [2]; at 100.0 µM 22% | [4]; at 1.2 µM 21% | [4]; at 3.7 µM 17% | [4]; [17] 11% | [4]; at 11.0 µM 17% | [4]; at 33.0 µM 21% | [4]; at 50.0 µM 55.9% | [4]; at 100.0 µM 59% | [5]; at 1.2 µM 7% | [5]; at 3.7 µM 15% | [5]; [17] 5% | [5]; at 11.0 µM 11% | [5]; at 33.0 µM 12% | [5]; [18] 31% | [5]; at 50.0 µM 25.6% | [5]; at 100.0 µM 35% | [6]; at 1.2 µM 2% | [6]; at 3.7 µM 3% | [6]; at 11.0 µM 15% | [6]; at 33.0 µM 22% | [6]; at 100.0 µM 58% | [7]; [17] 7% | [7]; at 50.0 µM 18.6% | [8]; at 1.2 µM -7% | [8]; at 3.7 µM -4% | [8]; at 11.0 µM -1% | [8]; at 33.0 µM 17% | [8]; at 100.0 µM 52% | [9]; [17] 8% | [9]; [18] 57% | [9]; at 50.0 µM 19.1% | [10]; at 1.2 µM 1% | [10]; at 3.7 µM 11% | [10]; [17] 1% | [10]; at 11.0 µM 9% | [10]; at 33.0 µM 5% | [10]; [18] 31% | [10]; at 50.0 µM 11.3% | [10]; at 100.0 µM 22% | [11]; at 1.2 µM -57% | [11]; at 3.7 µM -39% | [11]; at 11.0 µM -63% | [11]; at 33.0 µM -40% | [11]; at 100.0 µM 25% | [13]; at 1.2 µM 3% | [13]; at 3.7 µM 10% | [13]; at 11.0 µM 7% | [13]; at 33.0 µM 8% | [13]; at 100.0 µM 46% | [14]; [17] 10% | [14]; at 50.0 µM 9.8% | [16]; at 1.2 µM 10% | [16]; at 3.7 µM 4% | [16]; at 11.0 µM 2% | [16]; at 33.0 µM -8% | [16]; at 100.0 µM 34%

CCOC(=O)/C(O)=C(/C=N/C(=S)Nc1c(CC)cccc1CC)C(=O)OCC
inactive: [1]; at 1.2 µM -31% | [1]; at 3.7 µM -7% | [1]; at 11.0 µM 2% | [1]; at 33.0 µM 21% | [1]; at 100.0 µM 33% | [2]; at 1.2 µM -3% | [2]; at 3.7 µM -1% | [2]; at 11.0 µM -5% | [2]; at 33.0 µM -3% | [2]; at 100.0 µM -7% | [3]; at 1.2 µM -7% | [3]; at 3.7 µM -6% | [3]; at 11.0 µM 0% | [3]; at 33.0 µM 20% | [3]; at 100.0 µM 35% | [4]; at 1.2 µM -6% | [4]; at 3.7 µM -3% | [4]; [17] 7% | [4]; at 11.0 µM 11% | [4]; at 33.0 µM 36% | [4]; [18] 65% | [4]; at 50.0 µM 65.3% | [4]; at 100.0 µM 47% | [5]; at 1.2 µM -10% | [5]; at 3.7 µM -5% | [5]; [17] 3% | [5]; at 11.0 µM 10% | [5]; at 33.0 µM 27% | [5]; [18] 34% | [5]; at 50.0 µM 24.6% | [5]; at 100.0 µM 36% | [6]; at 1.2 µM -7% | [6]; at 3.7 µM -7% | [6]; at 11.0 µM -2% | [6]; at 33.0 µM 20% | [6]; at 100.0 µM 38% | [7]; [17] -4% | [7]; [18] 10% | [7]; at 50.0 µM 51.3% | [8]; at 1.2 µM -16% | [8]; at 3.7 µM -23% | [8]; at 11.0 µM -19% | [8]; at 33.0 µM -1% | [8]; at 100.0 µM 29% | [9]; [17] -1% | [9]; [18] 25% | [9]; at 50.0 µM 35.2% | [10]; at 1.2 µM -9% | [10]; at 3.7 µM -10% | [10]; [17] -20% | [10]; at 11.0 µM -5% | [10]; at 33.0 µM 12% | [10]; [18] 49% | [10]; at 50.0 µM 67% | [10]; at 100.0 µM 31% | [11]; at 1.2 µM -7% | [11]; at 3.7 µM -6% | [11]; at 11.0 µM -1% | [11]; at 33.0 µM 23% | [11]; at 100.0 µM 40% | [12]; at 1.2 µM -6% | [12]; at 3.7 µM -4% | [12]; at 11.0 µM 6% | [12]; at 33.0 µM 28% | [12]; at 100.0 µM 45% | [13]; at 1.2 µM -8% | [13]; at 3.7 µM 3% | [13]; at 11.0 µM 17% | [13]; at 33.0 µM 42% | [13]; at 100.0 µM 53% | [14]; [17] -8% | [14]; [18] 36% | [14]; at 50.0 µM 59.9% | [16]; at 1.2 µM -4% | [16]; at 3.7 µM -8% | [16]; at 11.0 µM 8% | [16]; at 33.0 µM 46% | [16]; at 100.0 µM 62%
